Data: PubChem BioAssay (NCI)
Compounds without any hit were thinned out: in the full panel of roughly 83,000, 20% have a hit.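 Note: values are percent growth. 100 is the growth of untreated cells, values between 100 and 0 indicate rising inhibition; between -100 and 0 indicates cell death.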 A number with no mark means an inactive call. Calls of active or inactive are those of the source. How the source made its calls: active means growth percent below 10; inactive means the rest.

Test system: KM12 colon
Assay: NCI-60 one-dose screen, 48 h (100 = growth as untreated, 0 = no growth, -100 = all killed)
Details: 10 µM unless noted

| SMILES | growth |
| --- | --- |
| COc1ccc(C2C3CCc4ccccc4C3=NN2C(=O)c2cc(OC)c(OC)c(OC)c2)cc1O (centres undefined) | 109% |
| CCOC(=O)c1ccc(NC(=O)NC2=NCCS2)cc1 | 15.5% |
| CC(C)COC(=O)NC(C)(C)C | 113% |
| Cn1c(=O)c2[nH]c(Cc3ccc4c(c3)OCO4)nc2n(C)c1=O | 108% |
| Nc1nc(N)c2c(n1)NC(c1sc(Cl)nc1Cl)CC(c1ccc3c(c1)OCO3)=N2 (centres undefined) | 34.2% |
| Cc1ccccc1N1C(c2ccccc2)=NNC12C=CC(=O)c1c(O)cccc12 (centres undefined) | 77.6% |
| Nc1nc(N)c2c(n1)NC(c1sc(Cl)nc1Cl)CC(c1ccccc1)=N2 (centres undefined) | 47.9% |
| C=C1NC(=O)C(C(C)CC)NC(=O)C2CSCC(NC(=O)CCC(=O)O)C(=O)NC(Cc3ccccc3)C(=O)NC(C)C(=O)NC(CC(C)CC)C(=O)NC(C(=O)NC(Cc3ccccc3)C(=O)N3CCCC3C(=O)N2)C(C)OC(=O)C(CO)NC(=O)C(C(O)COC)N(C)C(=O)C(C(C)C)NC(=O)C(CC(C)CC)NC1=O (centres undefined) | 2.09% [6 µM] (active) |
| Cc1nc2c(-c3cnc(N)nc3)nc(N3CCOCC3)nc2n1C(C)C | 5.78% (active) |
| C=CC[C@]1(O)CC[C@H]2[C@@H]3CCc4cc(O)ccc4[C@H]3CC[C@@]21C | 76.8% |
| COS(=O)(=O)CCN(CCOS(C)(=O)=O)S(C)(=O)=O | 105% |
| Cc1nc2ccc(Nc3nc(NCCN4CCOCC4)nc(Nc4ccc(F)cc4)n3)cc2n1Cc1ccccc1 | 43.4% |
| COC1CC(N)C2OC(c3ccccc3)OCC2O1 (centres undefined) | 103% |
| COc1ccc2[nH]cc(C(c3ccc(Cl)cc3)N3CCCC3)c2c1 (centres undefined) | 101% |
| CCOP(=O)(O)OP(=O)(O)OCC | 103% |
| COc1cccc(/C=N/N=C(N)N)c1 | 96.4% |
| COc1ccc(C2CC(c3ccc(Nc4ccnc5cc(Cl)ccc45)cc3)=NN2c2ccccc2)cc1 (centres undefined) | 94.2% |
| CC1=C(O)C(=O)C(c2c(C)cc(C)c(Br)c2C)=C(O)C1=O | 67.7% |
| FC(F)(F)C1=NNC(c2ccc3ccccc3c2)=NN1 | 93.7% |
| NC(N)=N/N=C\c1ccc(OCc2ccccc2)cc1 | 58.8% |

| SMILES | growth |
| --- | --- |
| COc1ccc(NC(=O)C2c3ccccc3C(=O)N(CC(C)C)C2c2cccs2)cc1 (centres undefined) | 97.5% |
| NC(N)=N/N=C\c1cccc(OCc2ccccc2)c1 | 68.3% |
| CS(=O)(=O)Nc1cc(-c2cc3ncc(C#N)c(Nc4ccc(Oc5ccccc5)c(Cl)c4)c3s2)cnc1Cl | 56.8% |
| Cc1ccc(NC(=O)c2nc(S(C)(=O)=O)oc2-c2ccc(F)cc2)cc1Nc1ccc2ncn(C)c(=O)c2c1 | 59.2% |
| CC(=O)[C@H]1CC[C@H]2[C@@H]3CC[C@H]4CC=CC[C@]4(C)[C@H]3CC[C@]12C | 113% |
| COc1cccc(NC(=O)[C@H](C(C)C)n2c(=O)[nH]c3ccccc3c2=O)c1 | 104% |
| CC(C)N1CCN(c2ccncc2S(=O)(=O)N2CCN(C)CC2)CC1 | 99.1% |
| [O-]/[N+](=C\c1ccccc1)CC1(O)CCCCC1 | 100% |
| CCc1ccc(-c2ccc(NC3CCCCCC3)nn2)cc1S(N)(=O)=O | 110% |
| C[C@@H]1C[C@H](N)C[C@H](c2ccncc2NC(=O)c2ccc(F)c(-c3c(F)cccc3F)n2)C1 | 48.3% |
| COC(=O)C(CCC(=O)CCl)N1C(=O)c2ccccc2C1=O (centres undefined) | 101% |
| CCCCCCCCCCCCCCC(C(=O)OCC)C(=O)OCC | 108% |
| O=C(Nc1ccc2[nH]c3ccccc3c2c1)c1ccccc1Cl | 24.4% |
| CN(C)c1ccc(/C=C(\C#N)c2nc3ccccc3n2C)cc1 | 26.2% |
| O=C(CS)OCC(COC(=O)CS)(COC(=O)CS)COC(=O)CS | 67.5% |
| C#CC[C@@H]1C[C@]2(C)[C@H]3CC=C4[C@H]5[C@@H](C)[C@H](C)CC[C@]5(C(=O)NCCCCN)CC[C@@]4(C)[C@]3(C)CC[C@H]2C(C)(C)[C@H]1OC(C)=O | 38.3% |
| CC(=O)N1N=C(c2ccc(C)cc2)CC1c1cn(-c2ccccc2)nc1-c1cccc(Nc2ccnc3cc(Cl)ccc23)c1 (centres undefined) | 72.5% |
| CCN(CC)CCC(CNc1ccnc2cc(Cl)ccc12)c1ccc(O)cc1 (centres undefined) | 82% |
| CNC(=O)c1ccccc1Sc1ccc2c(/C=C/c3ccccn3)n[nH]c2c1 | 17.2% |
